Inconclusive results are not listed. Active and inactive are the calls of the source. The calls were made as follows, unless noted: active = hit-call score of the fitted dose curve at least 0.9, where 1 is the maximum; inconclusive = response in the unintended direction; inactive = score below 0.9.
Experiments:
[1] = TOX21_PR_LUC_Followup_Antagonist_viability: Viability Assessment in the Tox21 HEK293 Progesterone Receptor (PR) Antagonism Luciferase Follow-Up Assay (AID 2283940)
Method in brief: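 HEK293-PR-A-luc cells, precultured 5 days in assay medium with 10% charcoal-stripped FBS, were seeded at 3,000 cells/well, treated with compounds in DMSO for 16 h at 37C, and viability was read as cellular ATP by CellTiter-Glo luminescence.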

[2] = TOX21_PR_LUC_Followup_Agonist_viability: Viability Assessment in the Tox21 HEK293 Progesterone Receptor (PR) Agonism Luciferase Follow-Up Assay (AID 2283941);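 also: loss of signal means cytotoxicity so actives lower viability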
Method in brief: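 HEK293-PR-A-luc cells, pre-cultured 5 days in 10% charcoal-stripped FBS, were seeded at 3,000 cells/well, rested 5 h at 37C, then given compound in DMSO for 16 h at 37C. Cellular ATP was read by CellTiter-Glo luminescence; signal loss indicates cytotoxicity.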

[3] = molecular target: T1, Thyroid hormone receptor alpha (Rattus norvegicus) + Thyroid hormone receptor beta (Rattus norvegicus) (UniProt P18113+P63059); experiment: TOX21_TR_LUC_GH3_Agonist_Followup: Tox21 GH3 Thyroid Hormone Receptor Agonism Luciferase Follow-Up Assay (AID 2283939)
T1 sequence (P63059 whole entry, looked up): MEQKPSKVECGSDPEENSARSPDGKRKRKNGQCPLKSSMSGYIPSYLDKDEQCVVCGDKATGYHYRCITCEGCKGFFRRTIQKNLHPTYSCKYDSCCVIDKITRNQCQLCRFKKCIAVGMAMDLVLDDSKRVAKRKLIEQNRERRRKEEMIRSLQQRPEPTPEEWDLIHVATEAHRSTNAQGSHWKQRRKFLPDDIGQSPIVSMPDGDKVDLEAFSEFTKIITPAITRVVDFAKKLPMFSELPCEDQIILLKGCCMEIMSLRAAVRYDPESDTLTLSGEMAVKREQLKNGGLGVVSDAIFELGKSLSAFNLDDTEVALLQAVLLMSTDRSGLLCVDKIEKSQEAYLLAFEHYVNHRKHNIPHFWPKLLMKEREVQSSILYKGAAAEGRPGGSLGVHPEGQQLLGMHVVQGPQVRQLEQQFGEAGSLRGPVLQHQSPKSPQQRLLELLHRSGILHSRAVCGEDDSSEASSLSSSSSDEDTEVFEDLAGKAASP
T1 sequence (P18113 whole entry, looked up): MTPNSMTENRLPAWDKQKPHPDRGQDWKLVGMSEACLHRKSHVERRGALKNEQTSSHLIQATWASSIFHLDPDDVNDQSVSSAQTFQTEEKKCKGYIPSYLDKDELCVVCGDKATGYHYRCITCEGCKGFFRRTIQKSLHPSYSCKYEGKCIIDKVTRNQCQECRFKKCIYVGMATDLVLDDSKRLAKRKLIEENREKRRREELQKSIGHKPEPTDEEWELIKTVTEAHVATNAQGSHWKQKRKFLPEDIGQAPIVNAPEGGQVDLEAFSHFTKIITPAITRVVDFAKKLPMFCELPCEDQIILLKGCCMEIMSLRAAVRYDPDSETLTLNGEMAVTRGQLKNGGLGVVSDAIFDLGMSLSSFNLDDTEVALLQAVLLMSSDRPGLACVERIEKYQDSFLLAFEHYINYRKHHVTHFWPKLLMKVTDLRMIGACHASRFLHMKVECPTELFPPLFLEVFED
Method in brief: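 Rat GH3 cells (1,500/well) in serum-free assay medium, treated with 15-point series, 92 uM to 5 nM final, for 24 h at 37C. Luciferase via ONE-Glo luminescence; gain of signal fitted against DMSO, T3 positive control.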

THRA (gene 7067) [4] = molecular target: THRA (gene 7067) (UniProt P10827); experiment: TOX21_TRA_COA_Agonist_Followup_ratio: Tox21 Thyroid Hormone Receptor alpha Agonism through Coactivator Recruitment Follow-Up Assay, Ratio (AID 2283948; active = hit-call score of the fitted dose curve at least 0.9, where 1 is the maximum; inactive = score below 0.9)
Sequence of THRA (gene 7067) (P10827 whole entry, looked up, the tested form may be a part): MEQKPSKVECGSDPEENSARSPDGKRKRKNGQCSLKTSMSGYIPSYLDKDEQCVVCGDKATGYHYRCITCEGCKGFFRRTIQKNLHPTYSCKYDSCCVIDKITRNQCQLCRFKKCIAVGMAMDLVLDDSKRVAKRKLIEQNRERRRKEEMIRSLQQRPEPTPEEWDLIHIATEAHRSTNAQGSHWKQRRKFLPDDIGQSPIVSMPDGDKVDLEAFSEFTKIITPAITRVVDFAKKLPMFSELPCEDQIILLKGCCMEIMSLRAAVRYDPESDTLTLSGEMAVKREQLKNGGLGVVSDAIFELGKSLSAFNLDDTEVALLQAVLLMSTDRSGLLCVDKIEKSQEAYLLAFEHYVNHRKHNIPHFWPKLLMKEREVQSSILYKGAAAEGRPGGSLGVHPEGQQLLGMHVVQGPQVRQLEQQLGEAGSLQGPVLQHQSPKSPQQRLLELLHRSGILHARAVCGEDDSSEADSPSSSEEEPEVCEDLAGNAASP
Method in brief: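 Agonist-mode biochemical TR-FRET with TRα LBD and SRC-2 coactivator peptide; activity expressed as percent of T3 response over DMSO baseline.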

[5] = TOX21_TRB_BLA_Agonist_Followup_viability: Viability Assessment in the Tox21 Thyroid Hormone Receptor beta Agonism Beta-lactamase (BLA) Follow-Up Assay (AID 2283956)
Method in brief: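 TRb-bla HEK293T cells (GAL4-DBD/human TRb LBD) in 2% charcoal-stripped FBS medium were exposed 18 h at 37C to 11 concentrations in triplicate. CellTiter-Glo ATP luminescence was read after 30 min at room temperature, with bidirectional fitting against DMSO.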

THRB (gene 7068) [6] = molecular target: THRB (gene 7068) (UniProt P10828); experiment: TOX21_TRB_COA_Agonist_Followup_ratio: Tox21 Thyroid Hormone Receptor beta Agonism through Coactivator Recruitment Follow-Up Assay, Ratio (AID 2283963; active = hit-call score of the fitted dose curve at least 0.9, where 1 is the maximum; inactive = score below 0.9)
Sequence of THRB (gene 7068) (P10828 whole entry, looked up, the tested form may be a part): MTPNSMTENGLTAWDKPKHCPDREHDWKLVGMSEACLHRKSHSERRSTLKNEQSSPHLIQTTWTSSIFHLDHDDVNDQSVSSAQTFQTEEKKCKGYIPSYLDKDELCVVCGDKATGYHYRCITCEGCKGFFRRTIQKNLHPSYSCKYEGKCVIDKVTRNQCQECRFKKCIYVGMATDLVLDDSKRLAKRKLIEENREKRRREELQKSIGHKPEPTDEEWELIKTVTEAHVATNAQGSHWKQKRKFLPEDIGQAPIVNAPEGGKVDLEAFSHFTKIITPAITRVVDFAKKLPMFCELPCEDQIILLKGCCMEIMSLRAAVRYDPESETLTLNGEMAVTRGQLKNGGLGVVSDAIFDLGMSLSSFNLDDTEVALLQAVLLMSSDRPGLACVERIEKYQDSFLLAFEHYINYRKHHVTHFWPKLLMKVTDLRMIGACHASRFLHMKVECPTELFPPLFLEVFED
Method in brief: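 GST-TRb LBD 5.0 nM + 0.10% BSA + cpd; add fluorescein-SRC-2 200 nM / Tb anti-GST Ab 2 nM; TR-FRET ex 340, em 520:495; norm DMSO 0%, T3 100%.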

[7] = molecular target: T1, Thyroid hormone receptor alpha (Rattus norvegicus) + Thyroid hormone receptor beta (Rattus norvegicus); experiment: TOX21_TR_LUC_GH3_Antagonist_Followup: Tox21 GH3 Thyroid Hormone Receptor Antagonism Luciferase Follow-Up Assay (AID 2283942)
Method in brief: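 Confirmatory qHTS, antagonist mode: T3 (1.0 nM final) + test cpd, 15 conc, 92 uM–5nM final, GH3 rat pituitary line, 24 h, 37C. Luc reporter, RLU vs DMSO.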

THRA (gene 7067) [8] = molecular target: THRA (gene 7067) (UniProt P10827); experiment: TOX21_TRA_COA_Antagonist_Followup_ratio: Tox21 Thyroid Hormone Receptor alpha Antagonism through Coactivator Recruitment Follow-Up Assay, Ratio (AID 2283953)
Method in brief: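 This follow-up to the GH3 luciferase screen checks specificity in a cell-free format. It measures SRC-2 coactivator peptide binding to TRα LBD by TR-FRET and scores loss of ratio signal relative to DMSO.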

THRB (gene 7068) [9] = molecular target: THRB (gene 7068) (UniProt P10828); experiment: TOX21_TRB_BLA_Antagonist_Followup_ratio: Tox21 Thyroid Hormone Receptor beta Antagonism Beta-lactamase (BLA) Follow-Up Assay, Ratio (AID 2283958)
Method in brief: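 GAL4-DBD/human TRβ-LBD fusion in GeneBLAzer UAS-bla HEK293T cells, 3,000 cells/well in phenol red-free DMEM with 2% charcoal-stripped FBS; compounds at 11 concentrations in triplicate, 18 h at 37C. CCF4-AM substrate 2 h, 460:530 nm ratio relative to DMSO.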

[10] = TOX21_TRB_BLA_Antagonist_Followup_viability: Viability Assessment in the Tox21 Thyroid Hormone Receptor beta Antagonism Beta-lactamase (BLA) Follow-Up Assay (AID 2283961)
Method in brief: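 In the same wells as the reporter read, cell health was gauged by CellTiter-Glo ATP luminescence, with signal loss indicating reduced viability. Cells had been exposed to test compounds for 18 h.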

## CCCCCCCCCc1ccc(O)cc1
[1]
  outcome: inactive

## CC(C)(O)C(=O)Nc1ccc([N+](=O)[O-])c(C(F)(F)F)c1
[1]
  outcome: inactive
[2]
  outcome: inactive

## ClC1=C(Cl)[C@]2(Cl)[C@@H]3[C@@H]4C[C@@H]([C@H]5O[C@@H]45)[C@@H]3[C@@]1(Cl)C2(Cl)Cl
[1]
  outcome: inactive

## COc1ccc(O)c(C(C)(C)C)c1
[1]
  outcome: inactive
[2]
  outcome: inactive

## Cc1cc(O)ccc1Cl
[3]
  outcome: inactive
THRA (gene 7067) [4]
  outcome: inactive
[5]
  outcome: inactive
THRB (gene 7068) [6]
  outcome: inactive

## C[C@]12CCC(=O)C=C1CC[C@@H]1[C@@H]2CC[C@]2(C)C(=O)CC[C@@H]12
[1]
  outcome: inactive
[2]
  outcome: inactive

## CCC(=O)O[C@H]1CC[C@H]2[C@@H]3CCC4=CC(=O)CC[C@]4(C)[C@H]3CC[C@]12C
[1]
  outcome: inactive
[2]
  outcome: inactive

## ClC(Cl)=C(c1ccc(Cl)cc1)c1ccc(Cl)cc1
[1]
  outcome: inactive
[2]
  outcome: inactive

## C[C@]12CCC(=O)C=C1CC[C@@H]1[C@@H]2CC[C@@]2(C)[C@H]1CC[C@]2(C)O
[7]
  outcome: inactive
THRA (gene 7067) [8]
  outcome: inactive
THRB (gene 7068) [9]
  outcome: inactive

## N#Cc1ccc(N(CC(N)=O)CC(F)(F)F)cc1C(F)(F)F
[1]
  outcome: inactive
[2]
  outcome: inactive

## CO/C=C(/C(=O)OC)c1ccccc1COc1cccc(C(F)(F)F)n1
[7]
  AC50: 2.06 µM (active)
THRA (gene 7067) [8]
  outcome: inactive
THRB (gene 7068) [9]
  outcome: inactive
[10]
  outcome: inactive

## CC(C)(c1ccccc1)c1ccc(O)cc1
[1]
  outcome: inactive
[2]
  outcome: inactive

## Oc1ccc(C(c2ccc(O)cc2)(C(F)(F)F)C(F)(F)F)cc1
[2]
  outcome: inactive

## Clc1ccc(C(c2ccccc2Cl)C(Cl)(Cl)Cl)cc1 (stereo not given)
[1]
  outcome: inactive
[2]
  AC50: 76 µM (active)
